ALR H2O2 inh: inhibitors of human ALR sulfhydryl oxidase, primary screen, biochemical, H2O2 detection, HRP-luminol luminescence, single point; FAD-linked sulfhydryl oxidase ALR (Homo sapiens), P55789; purified ALR, DTT oxidation; inhibition, % (no concentration beside the values); 290,000 tested, 3.8% active;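 active = mean replicate inhibition above about 79%, with every replicate also reaching it, limit read from the data; inconclusive = only one of the two criteria met; inactive = mean below limit and not every replicate reaching it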
IDE cell activ: human IDE activators in live cells, primary screen, fluorescence polarization, HEK cells, FAbeta-B substrate | Insulin-degrading enzyme (Homo sapiens), P14735 | FAbeta-B cleavage; 0% vehicle, 100% cell-free pure enzyme wells | activation, % at 5.96 µM | 340,000 tested, 0.073% active | AID 493087, 2011;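 active = activation above the mean of all tested compounds plus 3 SD, set per screening campaign, cut at about 17% in these data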
Target sequence (P14735 whole entry, looked up): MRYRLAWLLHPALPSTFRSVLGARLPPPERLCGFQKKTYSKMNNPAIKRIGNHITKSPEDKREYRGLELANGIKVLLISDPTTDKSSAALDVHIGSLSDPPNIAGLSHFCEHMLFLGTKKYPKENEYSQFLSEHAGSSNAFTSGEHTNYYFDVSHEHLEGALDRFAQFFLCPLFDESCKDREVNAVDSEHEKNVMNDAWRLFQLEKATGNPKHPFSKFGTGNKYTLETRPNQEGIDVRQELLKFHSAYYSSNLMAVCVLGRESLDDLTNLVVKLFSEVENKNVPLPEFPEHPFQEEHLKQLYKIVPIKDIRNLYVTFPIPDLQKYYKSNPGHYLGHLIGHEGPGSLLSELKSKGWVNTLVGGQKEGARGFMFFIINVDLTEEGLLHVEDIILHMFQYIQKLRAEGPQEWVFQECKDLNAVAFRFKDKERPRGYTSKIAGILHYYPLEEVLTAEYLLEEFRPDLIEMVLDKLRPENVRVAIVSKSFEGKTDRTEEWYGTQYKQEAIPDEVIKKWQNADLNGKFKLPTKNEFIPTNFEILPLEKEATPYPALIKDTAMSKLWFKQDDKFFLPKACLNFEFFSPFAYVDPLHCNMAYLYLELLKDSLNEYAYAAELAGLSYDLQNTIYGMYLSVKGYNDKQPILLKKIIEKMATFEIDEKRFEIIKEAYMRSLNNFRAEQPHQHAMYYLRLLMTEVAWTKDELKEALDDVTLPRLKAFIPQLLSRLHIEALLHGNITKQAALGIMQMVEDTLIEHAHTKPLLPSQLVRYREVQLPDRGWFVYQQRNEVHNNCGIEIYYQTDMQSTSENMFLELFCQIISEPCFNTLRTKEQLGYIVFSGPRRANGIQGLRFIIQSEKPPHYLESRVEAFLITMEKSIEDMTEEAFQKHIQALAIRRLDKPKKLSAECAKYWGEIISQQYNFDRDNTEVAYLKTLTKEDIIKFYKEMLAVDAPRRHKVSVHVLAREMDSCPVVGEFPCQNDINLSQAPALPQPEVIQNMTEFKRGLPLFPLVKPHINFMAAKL
PolyA inh: polyadenylation inhibitors in yeast reporter cells, primary screen, luminescence, S. cerevisiae | S. cerevisiae SKY197-pL101 polyadenylation reporter, beta-gal luminescence; efflux-impaired pdr1/pdr3 knockout yeast; score 100 = 6 SD above DMSO | activity score, % at 12 µM | 300,000 tested, 0.02% active;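 active = lowest replicate activity score at least 50, where 100 means six control SD above control mean; inconclusive = lowest score under 50 but half or more replicates reach 50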;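 note: yeast exposed to compound for 9 h at 30 °C; higher score means more reporter readthrough which indicates perturbed polyadenylation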
PfM18AAP inh: PfM18AAP inhibitors, malaria aminopeptidase, primary screen, biochemical, QFRET, recombinant enzyme; 290,000 tested, 1.2% active; inhibition, % at 7.35 µM; AID 1822, 2009; H-Glu-NHMec fluorogenic cleavage;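 active = inhibition above the campaign mean inhibition over all tested compounds plus 3 SD, cut at about 28% in these data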
IDE cell inh: human IDE inhibitors in live cells, primary screen, fluorescence polarization, HEK cells, FAbetaB substrate | 320,000 tested, 0.41% active | inhibition, % at 5.59 µM | FAbetaB cleavage | AID 434962, 2010 | Insulin-degrading enzyme (Homo sapiens), P14735;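 active = percent inhibition above the average of all tested compounds plus 3 SD, set per screening campaign, cut at about 16% in these data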;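 note: IDE supplied by intact live HEK cells; FP after avidin binding of uncleaved biotin substrate so inhibition keeps polarization high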
CaV13 ICDI inh: Disruptors of the CACNA1D IQ motif to Ca2+-dependent inactivation inhibitor domain association, primary screening, Förster resonance energy transfer in intact living …. HEK cells, CFP/YFP FRET ICDI-IQ, plate reader, 10 min; percent FRET-ratio fall versus neutral wells. inhibition, % at 12.3 µM. 340,000 tested, 0.098% active. AID 743397;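 active = mean replicate inhibition of at least 30% and at least 1% of replicates passing that level; inconclusive = only one of the two criteria is met; inactive = neither criterion is met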
Of the large screens only hits and unclear results are named; the others gave an inactive call. An excerpt weighted towards active compounds, which were near 4.1% of everything screened.

COc1ccc(NC(=O)C2CCCN2C(=O)Nc2ccc(OC)cc2)cc1 (stereo not drawn)	none (no result: ALR H2O2 inh, IDE cell inh)
CCOc1ccc(S(=O)(=O)NCC(=O)NC2CCCCC2)cc1	ALR H2O2 inh 91.1 (no result: PolyA inh, PfM18AAP inh)
Cc1cccc(CSc2nn3c(=O)c(C)nnc3s2)c1	ALR H2O2 inh 99
CN1C/C(=C\c2ccc(N3CCOCC3)cc2)C(=O)/C(=C/c2ccc(N3CCOCC3)cc2)C1	ALR H2O2 inh 79
C/C(=N\Nc1nc2ccccc2[nH]1)c1ccc(Cl)s1	ALR H2O2 inh 99
Cc1oc(-c2ccccc2)cc1C(=O)Nc1cccc(/C=C\C(=O)O)c1	ALR H2O2 inh 95.9
Cc1c(NC(=O)/C(C#N)=C/c2ccc(-c3ccccc3Cl)o2)c(=O)n(-c2ccccc2)n1C	ALR H2O2 inh 87.8
O=c1oc(Nc2cccc(Cl)c2)nc2ccccc12	none
CCn1c(C(=O)N2CCC(C(=O)NCCCSC3CCCCC3)CC2)cc2sccc21	none
FC(F)(F)c1cccc(NC(=S)NCCc2ccccn2)c1	ALR H2O2 inh 77
C=CCn1c(CCC(O)COCCCCC)n[nH]c1=S (stereo not drawn)	ALR H2O2 inh 96
O=C1NCCCc2c1oc1cc(Br)c(O)c(Br)c21	ALR H2O2 inh 99
CC(=O)Nc1ccc(N2CCN(C(C)=O)CC2)cc1	none
Clc1ccccc1C1=CC(c2ccco2)n2ncnc2N1 (stereo not drawn)	CaV13 ICDI inh active
C=CCn1c(N)c(C(=O)NCC2CCCO2)sc1=S (stereo not drawn)	ALR H2O2 inh 99
CN(C)CCn1c2c(c(SCC(=O)Nc3cccc(C(F)(F)F)c3)nc1=O)CCCC2	ALR H2O2 inh 98 (no result: PfM18AAP inh)
CC(=O)C1=C(C)N(Cc2ccc(F)cc2)C(=S)NC1c1cccc(Br)c1 (stereo not drawn)	none (no result: ALR H2O2 inh, IDE cell activ, PolyA inh, PfM18AAP inh, IDE cell inh)
O=C(O)Cc1sc(-c2ccccc2Cl)nc1-c1ccccc1	ALR H2O2 inh 99
C(=Nc1ccc(N2CCOCC2)cc1)c1c[nH]c2ccccc12	ALR H2O2 inh 99
COc1ccccc1CNC(=O)c1ccc2nc(C)c(N(C)Cc3ccc(NC(C)=O)cc3)n2c1	none (no result: ALR H2O2 inh, IDE cell activ, PolyA inh, PfM18AAP inh, IDE cell inh)
CC(C)c1ccc(NC2CCCN(C(=O)CCc3cn[nH]c3)C2)cc1 (stereo not drawn)	ALR H2O2 inh 98 (no result: IDE cell inh)
COC(=O)CC1SC(=O)NC1=Nc1ccc(OC)cc1 (stereo not drawn)	none (no result: CaV13 ICDI inh)
CCCC1C(C(=O)OCC)=C(C)NC(C)=C1C(=O)OCC	ALR H2O2 inh 98.9
C#CCN1[C@@H]2CCN(C2)c2cc(Br)ccc2S1(=O)=O	none (no result: ALR H2O2 inh, PolyA inh, PfM18AAP inh, IDE cell inh)
CCN(CC)c1ccc(NC(=O)COC(=O)c2cccs2)cc1	ALR H2O2 inh 98
CCc1ccc(NC(=O)COC(=O)/C=C/c2ccco2)cc1	none (no result: PolyA inh, PfM18AAP inh)
COC(=O)c1ccc(-n2cc(-c3ccc(OC)cc3)[nH]c2=S)cc1	ALR H2O2 inh 88, PfM18AAP inh 28 (no result: PolyA inh)
O=C(O)/C=C/c1ccc2c(-c3ccccc3)onc2c1	ALR H2O2 inh 93
Cc1ccc2nc(-c3cccc(S(=O)(=O)N4CC(C)OC(C)C4)c3)cn2c1 (stereo not drawn)	ALR H2O2 inh 98.1
Cc1c(Cc2ccccc2)c(=O)oc2c(C)c(OC(C)C(=O)N[C@@H](Cc3ccccc3)C(=O)O)ccc12 (stereo partly drawn)	ALR H2O2 inh 97.4 (no result: CaV13 ICDI inh)
COc1ccc(/C=N/NC(=O)CCc2n[nH]c(=O)[nH]c2=O)cc1O	ALR H2O2 inh 99
COc1ccc(NC(=O)CSc2nc(=O)n(CCN3CCOCC3)c3c2CCC3)cc1	ALR H2O2 inh 98 (no result: PfM18AAP inh)
O=C(CSc1nnnn1C1CC1)N1CCN(c2cccc(Cl)c2)CC1	none (no result: PolyA inh, PfM18AAP inh)
COc1cccc(C(=O)NCCS(=O)(=O)NC(C)CCc2ccccc2)c1 (stereo not drawn)	none (no result: PfM18AAP inh)
N#Cc1ccccc1OCc1cn(CC(=O)c2ccc(O)cc2)nn1	none (no result: ALR H2O2 inh, PolyA inh, PfM18AAP inh, IDE cell inh)
CCCCOc1ccc(-c2cn3ccccc3n2)cc1[N+](=O)[O-]	none
CN(C)c1ccc(/C=N/NC(=O)C[n+]2ccccc2)cc1	ALR H2O2 inh 99 (no result: PfM18AAP inh)
COc1ccc(CCNC(=O)NCCc2c[nH]c3ccccc23)cc1OC	none
CCN(CCO)c1nc(SC)nc2c1sc1nc(-c3ccco3)c3c(c12)CCC3	ALR H2O2 inh 97.0 (no result: CaV13 ICDI inh)
O=C(c1ccccc1)C(CCC(CN1CCOCC1)C(=O)c1ccccc1)CN1CCOCC1 (stereo not drawn)	ALR H2O2 inh 97.9
CCC(C(=O)N1CCN(Cc2ccc3c(c2)OCO3)CC1)n1c(=O)[nH]c2ccccc2c1=O (stereo not drawn)	none
C/C(=N/NC(=O)CSc1nc2ccccc2s1)c1ccncc1	none
CN(C)c1ccc(-c2n[nH]c(=S)n2-c2ccccc2)cc1	ALR H2O2 inh 95
O=C(O)[C@@H]1CCCN1S(=O)(=O)c1cccc(S(=O)(=O)N2CCC[C@H]2C(=O)O)c1	CaV13 ICDI inh 68
O=C1CCCCN1CCC(=O)N1CCCC(Nc2ccc(F)c(F)c2)C1 (stereo not drawn)	none
Oc1ccc(-c2ccccc2)cc1CN1CCCCCC1	none
COc1cc(-c2nc3cnccn3c2Nc2c(C)cccc2C)ccc1O	ALR H2O2 inh 98.4 (no result: CaV13 ICDI inh)
COc1ccc(N2CCN(C(=O)CCCn3nnnc3CN3CCOCC3)C(C)C2)cc1 (stereo not drawn)	ALR H2O2 inh 99.0
Nc1ccc2oc(-c3cccs3)nc2c1	ALR H2O2 inh 98
O=C(C1CCCCC1)N1CCN=C1SCc1cccnc1	ALR H2O2 inh 100
CC(=O)c1cccc(NC(=O)c2cccc3c(-c4cnn(C)c4)coc23)c1	none (no result: ALR H2O2 inh, IDE cell activ, PolyA inh, PfM18AAP inh, IDE cell inh)
S=c1[nH]nc(Cc2cccs2)n1-c1ccccc1Cl	none
CCOC(=O)C1(C)CCCCCN1C(=O)c1csnn1 (stereo not drawn)	none (no result: ALR H2O2 inh, IDE cell activ, PolyA inh, PfM18AAP inh, IDE cell inh)
CCOCCCNC(=O)CCCC1=NS(=O)(=O)c2ccccc2N1	none (no result: ALR H2O2 inh)
O=C(NC(Cc1ccccc1)C(=O)O)/C(=C\c1ccc([N+](=O)[O-])cc1)NC(=O)c1ccco1 (stereo not drawn)	none
O=C(CCn1cnc2ccccc21)N/N=C/c1ccc(O)cc1	ALR H2O2 inh 99.3
NC(=O)CC(NC(=O)Cc1ccc(Cl)cc1)c1ccc(NCCN2CCOCC2)c([N+](=O)[O-])c1 (stereo not drawn)	none
CSc1ncc(C(=O)Nc2ccc(C(C)=O)cc2)c(C)n1	none (no result: IDE cell inh)
CC(Sc1nncn1C)C(=O)Nc1ccc(N2CCCCC2)cc1 (stereo not drawn)	ALR H2O2 inh 92.2 (no result: PolyA inh, PfM18AAP inh)
Cc1nc(C)c(-c2ccnc(/N=C/NO)n2)s1	none
C/C(=N\Nc1ccccn1)c1cccs1	ALR H2O2 inh 99
CC1(C)CC(=O)C2=C(C1)N(Cc1ccco1)C(=O)C2(NC(=O)c1ccc(Cl)cc1Cl)C(F)(F)F (stereo not drawn)	ALR H2O2 inh 98
CC(=O)c1ccc(-n2nnnc2SCC(=O)Nc2cccc(NC(=O)c3ccco3)c2)cc1	ALR H2O2 inh 99

Screening results (PubChem BioAssay)
